# PABP FP inh = blocks human PABP binding to poly(A) RNA; P11940; fluorescence polarization; calls only at 35 µM; 1% of 290,000 active; AID 2014;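 further: calls also rest on retests at 20 µM and on dose response follow-up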
# eIF4H inh = inhibitors of RNA binding by human eIF4H; eIF4H fluorescence polarization binding assay; 0.94% of 290,000 active; inhibition, % at 35 µM;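 further: calls also rest on retests at 20 µM and on dose response follow-up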
# APOBEC3A inh = human APOBEC3A DNA deaminase inhibition; AID 493011; 0.41% of 330,000 active; inhibition, % at 20 µM; P31941; recombinant A3A, FAM/TAMRA ssDNA deamination fluorescence;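 active means at least 40% inhibition at 20 µM here, with at most 30% in a related deaminase screen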;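 further: plate controls were A3A with DMSO for no effect and wells lacking A3A enzyme for full effect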
# Target sequence (P31941 whole entry, looked up): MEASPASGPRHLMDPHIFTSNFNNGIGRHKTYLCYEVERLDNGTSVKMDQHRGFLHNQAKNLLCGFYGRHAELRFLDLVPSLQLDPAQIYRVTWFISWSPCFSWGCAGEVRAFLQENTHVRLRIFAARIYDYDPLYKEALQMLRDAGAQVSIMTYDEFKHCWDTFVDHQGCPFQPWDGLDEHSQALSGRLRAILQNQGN
# PHOSPHO1 inh = inhibitors of human PHOSPHO1 phosphatase. Q8TCT1. recombinant PHOSPHO1, absorbance phosphatase assay. inhibition, % at 13.3 µM. 1.1% of 290,000 active. AID 1565; in the data active means inhibition above about 60%
# A3G deaminase = inhibitors of human APOBEC3G DNA deaminase | Q9HC16 | 0.28% of 330,000 active | recombinant A3G, ssDNA deamination FAM/TAMRA fluorescence | AID 493012 | inhibition, % at 20 µM;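 active means inhibition of at least 40% at 20 µM, with no more than 30% in the related APOBEC3A deaminase screen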;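 further: plate controls were DMSO wells with A3G for no effect and wells lacking A3G enzyme for full effect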
# MLLE-PAM2 inh = blocks PAM2 peptide binding to the PABP1 MLLE domain; AID 588489; 0.36% of 360,000 active; P11940; GST-MLLE / FITC-PAM2 fluorescence polarization; inhibition, % at 20 µM; in the data active means inhibition above about 35%, passing the limit was not always enough;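 further: plate controls were DMSO wells with GST-MLLE for no effect and wells lacking GST-MLLE protein for full effect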
# Numbers without * were called inactive; i = inactive; u = inconclusive; x = no result given; + = active, no number. In the library only some 2.6% were active in any assay of this set; here they are far more common. Unless noted, how the calls were made is not given here.
SMILES,PABP FP inh,eIF4H inh,APOBEC3A inh,PHOSPHO1 inh,A3G deaminase,MLLE-PAM2 inh
COc1ccccc1/C=C/CN1CCC(Oc2cc(C(=O)NC3CC3)ccc2OC)CC1,i,3,-3,65*,-2,-7
Cc1cccc(CCN(CC(=O)NCc2ccc(F)cc2)C(=O)c2csnn2)c1,i,0,-4,23,-12,2
CC(=O)Nc1nc(-c2cccc3ccccc23)cs1,i,-9,-8,34,-6,15
O=C(Cc1cccs1)N1CCN(S(=O)(=O)c2ccc(Cl)c(C(F)(F)F)c2)CC1,x,x,11,x,-3,-27
COc1cccc(NC(=S)NCc2ccc3c(c2)cc(C)n3C)c1,i,-9,x,32,x,7
CCOC(=O)C1=C(C)NC(C)=C(C(=O)OCC)C1c1ccc(OC)c(OC)c1,x,x,x,x,x,4
COc1ccc(CC(=O)NCc2nnc(SCC(=O)Nc3ccc(OC)cc3)n2C)cc1,i,-11,0,66*,-1,0
CC/C(=N\NC(=O)c1ccc2c(c1)OCO2)c1ccccc1,i,-3,23,53,-10,11
CC1CCN(C(=S)NCCc2ccccc2)CC1,i,-2,-1,88*,-4,-110
CCN1C(=O)/C(=C\c2ccc(-c3cccc(C(=O)OC)c3)o2)SC1=Nc1ccc(C(=O)O)cc1,i,26,2,29,-4,x
Cn1cnnc1SCc1ccc(-c2ccc(Br)cc2)o1,i,12,-6,85*,-4,-21
O=C(CSc1ccc2nnc(-c3ccccc3)n2n1)N1CCCCC1,x,x,0,x,-3,40*
COc1cc(/C=C2\SC(=S)N(Nc3ncc(C(F)(F)F)cc3Cl)C2=O)ccc1O,i,24,-3,73*,-7,-145
Cc1cc(NC(=O)CSc2nccn2-c2cccc(Cl)c2)no1,i,-5,6,48,-2,69*
COc1ccc(S(=O)(=O)N(C)C[C@H]2Oc3ccc(NC(=O)Nc4ccc5c(c4)OCO5)cc3C(=O)N([C@H](C)CO)C[C@@H]2C)cc1,x,x,3,x,-4,9
O=C(O)CSc1ncnc2sc3c(c12)CCCC3,i,1,3,10,-3,0
Cc1cscc(C)c1=S,x,x,x,x,x,38*
NC(=O)CSc1nnc(COc2ccccc2)n1Cc1ccco1,i,-1,1,53,-2,-49
CCc1n[nH]c(=S)n1/N=C/c1cc(Br)c(OC)cc1OC,i,5,0,60*,9,-33
CCn1c(O)c(C=Nc2ccccc2)oc1=S,i,1,16,103*,3,11
O=c1[nH]c2cc3c(cc2cc1C(c1nnnn1Cc1ccccc1)N1CCCCCC1)OCCO3 (centres undefined),+,130,2,-21,-2,-14
O=C(COc1c(F)c(F)c(C(F)(F)F)c(F)c1F)Nc1ccc(N2CCOCC2)c(Cl)c1,i,-1,0,0,1,-2
CC(C)OC(=O)CSc1nnc(-c2cnccn2)n1Cc1ccco1,i,-8,-2,12,-4,-28
CCOC(=O)CSc1ccc(S(=O)(=O)N2CCCCC2)cc1[N+](=O)[O-],i,-1,2,-8,-6,-1
O=S(=O)([N-]c1nc2ccccc2nc1-[n+]1ccccc1)c1ccc(Cl)cc1,i,0,-4,36,-6,6
SMILES,PABP FP inh,eIF4H inh,APOBEC3A inh,PHOSPHO1 inh,A3G deaminase,MLLE-PAM2 inh
Cn1nnnc1SCc1csc(Nc2ccccc2)n1,i,7,-4,95*,-4,-4
Cc1ccc(/C=C/C(=O)c2ccc(O)cc2)cc1,i,-2,-5,-1,-2,-17
Cc1ccc(N(CC(N)=O)C2SC(=O)N(Cc3ccccc3)C2=O)cc1 (centres undefined),i,-2,-4,2,-8,42*
CC(O)C(NC=C1C(=O)OC(C)(C)OC1=O)C(=O)O (centres undefined),i,-3,-1,-31,-10,-4
Clc1nssc1=Nc1nncs1,x,x,-2,x,71*,-5
O=C(CC1SC(N2CCOCC2)=NC1=O)Nc1cc([N+](=O)[O-])ccc1Cl (centres undefined),+,u,4,4,-9,17
COC(=O)c1ccc(OC(=O)c2ccc(OC)cc2)c(OC)c1,+,53*,-1,37,-6,16
CCOC(=O)c1cc(C)sc1/N=C/C1C(=O)CCCC1=O,i,17,1,-5,-6,19
O=C(NC1CCCC1)c1ccc2nc[nH]c2c1,i,1,-1,-14,12,1
O=C(O[C@@H]1Cc2c(O)cc(O)cc2O[C@@H]1c1cc(O)c(O)c(O)c1)c1cc(O)c(O)c(O)c1,+,80*,11,16,9,x
CC(=O)Nc1cccc(NC(=O)c2cc(-c3ccccn3)nc3ccc(Cl)cc23)c1,+,52,0,33,-5,-3
COc1ccc(C2C(C(=O)c3ccco3)=C(O)C(=O)N2c2nnc(C)s2)cc1OC (centres undefined),u,u,5,31,-14,44*
COc1ccccc1CN1CCC(n2nccc2NC(=O)CCOc2ccccc2)CC1,i,5,0,75*,-8,-12
COc1ccccc1N1CCN(C(=O)C(C)CS(=O)(=O)c2ccc3c(c2)NC(=O)CS3)CC1 (centres undefined),i,56*,4,38,13,-9
CCOC(=O)Cc1cc(=O)c2c(=O)n(-c3ccccc3)[nH]c2[nH]1,+,6.0*,3,22,2,-8
CC(S(=O)(=O)c1ccccc1)S(=O)(=O)c1ccccc1,x,x,x,x,x,1
CCN(CC)CCn1c(SCC(=O)NCc2ccccc2)nc2c(sc3ccccc32)c1=O,+,4.5*,-1,-12,-9,28
CC(C)NC(=O)NC(=O)CSc1nncs1,i,4,-2,32,-7,12
O=C1NC(c2ccccc2)=N/C1=C/c1ccco1,i,92,-3,10,-5,0
CCOc1ccc(-c2ccc(/C=C3/C(=N)N4C(C)=CSC4=NC3=O)o2)c([N+](=O)[O-])c1,+,80*,0,-16,-7,-10
Cc1cccc(N(C)C(=O)CCS(=O)(=O)c2cc3c(cc2Cl)NC(=O)CO3)c1,i,-14,-1,18,-8,39*
CCOC(=O)Cn1cnc2scc(-c3ccccc3)c2c1=O,i,-15,-2,40,6,-4
Cc1cccc(C)c1NC(=O)CN(C)CC(=O)Nc1cc(Cl)ccc1C#N,i,-6,2,18,2,0
CCN(CC)Cc1ccc(NC(=O)c2sc3cc(Cl)ccc3c2Cl)cc1,i,-2,0,60*,10,0

# Screening data from PubChem.
